G9a block: qHTS Assay for Inhibitors of Histone Lysine Methyltransferase G9a; G9a H3K9 monomethylation, AlphaScreen, 2 h; Potency, µM (top dose mostly 102 µM), for inactives: at the highest dose activity, negative = inhibition, most hits filed as inhibitors; 350,000 tested, 8.8% active; further: on the % scale 0 is the no-effect control and ±100 the full control effect; nearly all actives have a fitted effect of over 75% in size
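Readings reflect AlphaScreen signal from monomethyl-H3K9 antibody detection. HMT at 20 nM; substrate b-H3K9 500 nM; cofactor SAM 20 uM; 2 h RT reaction; compounds tested as titrations in qHTS with 15 min preincubation.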
JMJD2A Tudor inh: qHTS Assay for Inhibitors of JMJD2A-Tudor Domain; 390,000 tested, 4.4% active; Potency, µM (doses to about 114 µM), for inactives: at the top dose activity change, negative = inhibition, most hits filed as inhibitors; Lysine-specific demethylase 4A (Homo sapiens), O75164; AlphaScreen JMJD2A-Tudor / H3K4me3 peptide binding; further: on the % scale 0 is the no-effect control and ±100 the full control effect; nearly all actives have a fitted effect of over 50% in size
Target sequence (O75164 whole entry, looked up, the tested form may be a part): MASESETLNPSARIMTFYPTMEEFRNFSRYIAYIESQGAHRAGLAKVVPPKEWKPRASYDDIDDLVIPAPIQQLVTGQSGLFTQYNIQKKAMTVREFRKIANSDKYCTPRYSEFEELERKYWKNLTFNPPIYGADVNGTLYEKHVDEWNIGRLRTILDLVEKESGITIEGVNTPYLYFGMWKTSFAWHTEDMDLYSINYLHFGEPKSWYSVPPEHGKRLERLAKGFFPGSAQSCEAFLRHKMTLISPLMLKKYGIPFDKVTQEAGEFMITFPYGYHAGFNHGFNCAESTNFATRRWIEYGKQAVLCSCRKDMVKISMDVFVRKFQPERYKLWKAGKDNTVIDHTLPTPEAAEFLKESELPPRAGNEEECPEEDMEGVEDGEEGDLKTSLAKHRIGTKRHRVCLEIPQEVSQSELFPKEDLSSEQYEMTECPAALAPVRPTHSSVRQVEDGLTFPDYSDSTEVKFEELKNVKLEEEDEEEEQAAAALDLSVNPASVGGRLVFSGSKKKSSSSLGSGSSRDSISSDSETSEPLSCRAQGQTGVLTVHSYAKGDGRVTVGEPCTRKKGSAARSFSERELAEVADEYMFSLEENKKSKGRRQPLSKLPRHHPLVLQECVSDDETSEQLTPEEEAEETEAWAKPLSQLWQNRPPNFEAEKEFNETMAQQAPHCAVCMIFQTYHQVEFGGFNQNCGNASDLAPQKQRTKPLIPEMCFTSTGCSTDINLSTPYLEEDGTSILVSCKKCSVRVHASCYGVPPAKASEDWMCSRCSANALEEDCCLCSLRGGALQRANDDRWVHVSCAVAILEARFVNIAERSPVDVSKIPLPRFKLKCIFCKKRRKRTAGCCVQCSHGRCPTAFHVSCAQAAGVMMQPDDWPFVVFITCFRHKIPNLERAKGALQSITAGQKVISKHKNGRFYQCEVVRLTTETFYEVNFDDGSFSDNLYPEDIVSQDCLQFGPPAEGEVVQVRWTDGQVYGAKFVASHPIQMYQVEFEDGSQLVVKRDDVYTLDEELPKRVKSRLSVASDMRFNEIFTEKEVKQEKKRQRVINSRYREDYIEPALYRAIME
Sfp PPTase inh: qHTS Assay for Inhibitors of Bacillus subtilis Sfp phosphopantetheinyl transferase (PPTase); 4'-phosphopantetheinyl transferase ffp (Bacillus subtilis), Q9F4F7; Biochemical Sfp PPTase activity, qHTS; Potency, µM, for the others: largest response in the series, negative = inhibition, actives largely listed as inhibitors; 310,000 tested, 3.5% active; AID 1490, 2009;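 further: the enzyme is Sfp with the accession as filed and its product quenches rhodamine fluorescence; 0% = enzyme reaction without inhibitor and -100% = no enzyme wells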
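Sfp 15 nM + cpd, 15 min RT; start w/ rhodamine-CoA 5 uM, BHQ-2-YbbR 12.5 uM (final); 50 mM Hepes pH 7.6, 10 mM MgCl2, 0.01% NP-40, 0.01% BSA; read 525/598 nm at 0 and 30 min.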
BAZ2B inh: qHTS Assay for Inhibitors of BAZ2B. AlphaScreen BAZ2B-H3K14Ac peptide displacement. Potency, µM (series often up to 114 µM), without a hit: top-dose activity change, negative = inhibition, most hits filed as inhibitors. 360,000 tested, 4.4% active; further: on the % scale 0 is the no-effect control and ±100 the full control effect; nearly all actives have a fitted effect of over 60% in size
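Multi-concentration screen (max 110 uM) measuring displacement of acetylated histone H3 peptide from BAZ2B by AlphaScreen, using 50 nM protein, 50 nM peptide and 10 ug/mL streptavidin donor plus Ni-chelate acceptor beads.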
L3MBTL1 block: qHTS Assay for the Inhibitors of L3MBTL1. Lethal(3)malignant brain tumor-like protein 1 (Homo sapiens), Q9Y468. AlphaScreen L3MBTL1–H3K9me1 peptide binding. Potency, µM (titrated, usually from 57.1 µM), inactives show at the top dose activity, negative = inhibition, hits mostly inhibitors. 230,000 tested, 0.66% active. AID 485360, 2010; further: on the % scale 0 is the no-effect control and ±100 the full control effect; nearly all actives have a fitted effect of over 60% in size
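AlphaScreen assay: L3MBTL1 (50 nM final) was preincubated 30 min at room temperature with biotinylated H3(1-15)K9me1 peptide (75 nM final), then 30 min with library compounds; streptavidin donor and nickel chelate acceptor beads (10 ug/mL final) added, 30 min dark.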
HP1b binding inh: HTS for Inhibitors of HP1-beta Chromodomain Interactions with Methylated Histone Tails. Chromobox protein homolog 1 (Homo sapiens), P83916. AlphaScreen HP1-beta / biotin-H3K9me3 peptide binding. Potency, µM (doses to about 114 µM), without a hit: at the highest dose activity change, negative = inhibition, usual class: inhibitors. 390,000 tested, 0.56% active; further: nearly all actives have a fitted effect of over 70% in size
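HP1-beta protein (50 nM final) preincubated 30 min at room temperature with biotinylated H3(1-18)K9me3 peptide (50 nM) in PBS pH 7.4, 0.01% Tween-20, then compound added for 30 min. AlphaScreen streptavidin donor/nickel chelate acceptor beads (10 ug/mL final), 30 min dark, luminescence read.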
* = called active by the depositor; ? = inconclusive; . = no result given; [ ] = remark or other dose. The list is not random: actives were taken first. Their share in the collection is about 12%. The call rests on the fitted dose curve; in most records, active means well fitted curve in the direction sought with a large enough effect; inconclusive means small, poorly fitted or top-dose-only effect, or another doubt; inactive means no such curve, though single readings can be large; an effect the other way counts as inactive or inconclusive. Potency means the concentration at half of the fitted maximal effect.

SMILES | G9a block | JMJD2A Tudor inh | Sfp PPTase inh | BAZ2B inh | L3MBTL1 block | HP1b binding inh
COc1cccc(NC(=O)c2sc3nc(N4CCOCC4)c4c(c3c2N)CC(C)(C)OC4)c1 | -4.0%[59 µM] | -7.6% | . | -0.2% | . | 36.8%
COc1ccc(CCNC(=O)CSc2ccc3ccccc3c2)cc1OC | 25.1µM* | -19.5% | -28.2% | 2.5% | -6.9% | 33.1%
Cc1cc(C(=O)NC(=S)Nc2ccccc2N2CCOCC2)ccc1[N+](=O)[O-] | 35.5µM* | ? | 7.1% | ? | -24.4% | ?
COC(=O)Cc1[nH]n(-c2nc3ccccc3s2)c(=O)c1C(C)=Nc1ccc(Cl)cc1 | -121.1%[59 µM] | 22.4µM* | 79.4µM* | 25.1µM* | -12.1% | 7.4%
CCCN(CCC)CCNC(=O)c1cc2c(=O)n(C)c3ccccc3c2n1C | ? | 35.5µM* | 12.0% | -0.8% | 7.0% | 14.3%
CC(C)C(=O)OCc1cc(=O)n2nc(C3CCCCC3)sc2n1 | 9.6%[59 µM] | -4.3% | . | 3.8% | . | 87.8%
CC(C)NC(=O)CCn1c(SCc2c(F)cccc2Cl)nc2c(sc3ccccc32)c1=O | 3.6%[59 µM] | 1.3% | . | -15.6%[57.1 µM] | . | 35.1%
O=C1NN(c2ccc(Cl)c(Cl)c2)C(=O)/C1=C/c1cccc(OC(=O)c2cccs2)c1 | ? | . | ? | 50.1µM* | . | .
Cc1cccc(/C=N/NC(=O)Cn2nccc2C)n1 | 7.3% | ? | 50.1µM* | 5.4% | 26.3% | 18.8%
COc1ccc(S(=O)(=O)Nc2ccc(-c3ccc4nncn4n3)cc2)c(OC)c1 | 10µM* | -15.1% | . | 3.8% | -5.1% | ?
COC(=O)c1c(NC(=O)C2CC2)sc2c1CCN(C(C)=O)C2 | 44.7µM* | -10.6% | 14.1µM* | -0.2% | -2.4% | 39.3%
C=CCn1c(CNC(=O)c2cccs2)nnc1SCC(=O)c1ccc(Br)cc1 | -2.9%[59 µM] | -33.3% | 12.3% | -13.9% | -4.7% | 21.7%
CCC1Sc2ccc(S(=O)(=O)CCC(=O)Nc3ccc(C(=O)OC)cc3)cc2NC1=O (stereo not drawn) | 10.7%[59 µM] | 20µM* | 15.0% | ? | . | ?
CS(=O)(=O)N1CCc2cc(C(=O)Nc3ccc(S(N)(=O)=O)cc3)ccc21 | 8.7%[59 µM] | -12.9% | . | 0.2% | . | 21.8%
CC(C)CC(c1nnnn1C1CCCC1)N1CCN(C(=O)c2ccco2)CC1 (stereo not drawn) | -35.1%[59 µM] | 50.1µM* | -22.7% | 79.4µM* | . | 16.5%
COc1ccc(-c2ncc(CN3CCN(CCC(C)C)C(CCO)C3)cn2)cc1 (stereo not drawn) | . | -25.0% | 18.4% | 6.7% | 3.8% | 18.3%
N#C/C(=C\C=C\c1ccccc1[N+](=O)[O-])C(=O)NC1CCCCC1 | ? | ? | -5.4% | ? | -5.6% | 24.7%
CCOc1ccc(NC(=O)NCCCN2CCN(c3ccc(OC)cc3)CC2)cc1 | ? | ? | . | -37.1% | . | -3.5%
CCCOC1(NC(=O)c2ccccc2)C(C)=CC(=O)C=C1C | 11.9%[12.7 µM] | ? | 56.2µM* | -5.9% | 6.4% | ?
Cc1ccc(/C=C2\SC(=S)N(Cc3ccccc3)C2=O)o1 | ? | 14.1µM* | ? | ? | -7.2% | -21.5%
Cc1ccc(-n2c(=O)c3cc4c(=O)n(-c5ccc(C)c(C)c5)c(=O)c4c(C(=O)c4ccc(C(=O)O)cc4)c3c2=O)cc1C | . | 12.6µM* | -22.0% | 10µM* | . | ?
Cc1cc(C)c(S(=O)(=O)N2CCCC(C(=O)NC3CCCC3)C2)c(C)c1 (stereo not drawn) | 7.6% | 6.9% | 1.7% | -2.5% | . | 36.4%
Cc1nn(-c2ccccc2)c(Cl)c1C1C(C#N)=C(N)Oc2n[nH]c(C)c21 (stereo not drawn) | ? | -21.9%[11.4 µM] | 11.0% | -6.5% | . | -0.6%
CCOC(=O)c1ccc(NC(=O)CC2SC(=NC)N(C)C2=O)cc1 (stereo not drawn) | -27.9%[12.7 µM] | -10.2% | 1.5% | 4.3% | 6.4%[11.4 µM] | 22.7%
